Compound activity (PubChem)
The list is not random: actives were taken first. Their share in the collection is about 6.1%.
DRD3 agonist: activates the human D3 dopamine receptor; P35462; D3R DiscoveRx beta-arrestin cells, luminescence, 90 min; max activation, %; 410,000 compounds, 0.58% hits; AID 652048; in the data active means max activation above about 30%; further: 0% is about no effect
Target sequence (P35462 whole entry, looked up): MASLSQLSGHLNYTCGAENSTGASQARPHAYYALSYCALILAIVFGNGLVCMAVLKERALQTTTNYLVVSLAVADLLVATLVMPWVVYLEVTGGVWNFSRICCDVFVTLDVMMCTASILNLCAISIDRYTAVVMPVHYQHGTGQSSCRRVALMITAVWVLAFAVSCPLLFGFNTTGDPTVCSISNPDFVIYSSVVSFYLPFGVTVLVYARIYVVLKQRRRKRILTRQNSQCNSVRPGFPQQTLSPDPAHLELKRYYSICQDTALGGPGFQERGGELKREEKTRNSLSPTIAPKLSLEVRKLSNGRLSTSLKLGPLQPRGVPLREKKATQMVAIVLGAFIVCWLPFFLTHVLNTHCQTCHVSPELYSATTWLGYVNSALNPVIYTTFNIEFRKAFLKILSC
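Agonist-mode cell screen: cells plated at 1500/well and incubated overnight at 37 °C, then exposed to library compounds for 90 min at 37 °C. Detection reagent was added for 30–60 min at room temperature, and luminescence was read.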
D1 ag: human D1 receptor agonism; P21728; HEK293 T-REx D1 cells, calcium flux, agonist mode; activation, % at 2 µM; 360,000 compounds, 1% hits; AID 504660; in the data active means activation above about 30%; further: 0% is about no effect
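Tetracycline-induced HEK293 TREx D1 cells, force-coupled to calcium signalling, were dye-loaded with a no-wash calcium kit. Compound was pin-added after a 10 s baseline. Fluorescence was read kinetically at 1 cycle/s for 180 s, with calcium rises flagged as agonism.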
ERG-DNA inh: inhibitors of human ERG Ets domain-DNA interaction | P11308 | 370,000 compounds, 0.028% hits | fluorescence polarization, His-ERG Ets domain / labelled DNA | Potency, µM (top dose mostly 76.9 µM), inactives show at the highest dose FP activity, negative = inhibition, hits mostly inhibitors; active means well fitted inhibition curve with a large enough effect in the polarisation, with a control signal flat; inconclusive means small, poorly fitted or top-dose-only effect, or effect the other way, or a change in a side signal; inactive means no such curve, though single readings can be large or run the other way; the % refers to the polarisation;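 further: polarization taken with two DNA probes labelled with fluorescein and Texas red; potency means the concentration at half of the fitted maximal effect; % of control where 0% means no effect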
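His-tagged ERG Ets domain (1 uM in the protein solution; 300mM KCl, 50mM Tris-HCl, 1mM EDTA, 1mM DTT, pH 7.5) received compound, then a probe mix of 5 nM fluorescein-DNA and 100nM Texas-615-DNA. Fluorescence polarization was read for both dyes.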
D3 antag: D3 dopamine receptor (human) antagonism. 360,000 compounds, 2.5% hits. P35462. D3R cells, DiscoveRx beta-arrestin luminescence, antagonist mode; active compounds read low. max response, negative = inhibition, %; in the data active means max response below about -50%; inconclusive means no clear call, values can overlap the other calls; further: on the % scale 0 is the no-effect control and ±100 the full control effect
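Cells plated overnight at 1500 cells/well, then exposed to library compounds with dopamine controls for 90 minutes at 37 degrees C. DiscoveRx reagent added for 30–60 minutes at room temperature; luminescence read, quantitative HTS format.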
D1 antag: blocks dopamine activation of the human D1 receptor; activity change, negative = inhibition, % at 10 µM; AID 504652; HEK293 TREx D1 cells, calcium flux, dopamine EC80; active compounds read low; 360,000 compounds, 3.2% hits; in the data active means activity change below about -30%; further: on the % scale 0 is the no-effect control and ±100 the full control effect
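Tetracycline-induced HEK293 Trex D1 cells, force-coupled to calcium, dye-loaded; compounds added and read 180 s, then EC80 dopamine added and calcium flux tracked kinetically another 180 s.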
D1 potentiator: potentiators of human D1 dopamine receptor; P21728; HEK293 TREx D1 cells, calcium flux, dopamine EC20 potentiation; potentiation, % at 10 µM; 360,000 compounds, 0.036% hits; in the data active means potentiation above about 30%; further: 0% is about no effect
* = called active by the depositor; ? = inconclusive; · = no result given; ! = not confirmed by another sample.

SMILES	DRD3 agonist	D1 ag	ERG-DNA inh	D3 antag	D1 antag	D1 potentiator
CCn1c(O)c(N=Nc2cccc(S(=O)(=O)N3CCOCC3)c2)c(=O)n(CC)c1=S	4.1	0.8	-5.6%	-6.9	7.6	-5.5
O=C(CCN1CCN(CCO)CC1)N1c2ccccc2Sc2ccc(C(F)(F)F)cc21	-34.3	2.9	-17.1%	-74.4*	-21.1	-7.0
CNCCc1ccc(O)c(O)c1	115.8*	·	?	14.7	·	·
O=C(O)c1cc[c]([Hg][Cl])cc1	-59.4	4.6	6.2%	-64.7*	0.6	11.9
C(=NN1CCCCCC1)c1c[nH]c2ccccc12	-0.4	·	-12.9%	-1.1	·	·
O=CC=O	2.7	·	·	·	·	·
ClCCN(CCCl)c1ccc(C=NNc2ncccn2)cc1	2.7	·	5.0%	-20.7	·	·
COc1ccccc1N1CCN(Cc2ccccc2Cl)CC1	-21.0	2.2	3.2%	-88.3*	10.6	-2.7
CCn1c(O)c(N=Nc2ccc(S(=O)(=O)N3CCOCC3)cc2)c(=O)n(CC)c1=S	-5.3	0.6	4.0%	-70.9*	-16.9	-6.0
c1ccc(CN2CCN(Cc3ccc4c(c3)OCCO4)CC2)cc1	-14.6	-1.1	2.6%	-76.3*	-3.2	2.3
ClCCN(CCCl)c1ccc(C=Cc2ccncn2)cc1	71.7*	·	13.9%	-14.0	·	·
CN(C)C1(CNC(=O)Nc2ccc(Cl)c(Cl)c2)CCCCC1	-27.1	31.8*	4.1%	-54.7*	-7.2	-8.6
Fc1ccc2c(c1)nnn2C1CCN(Cc2nnnn2C2CCCCC2)CC1	-3.9	0.3	1.6%	-57.5*	-4.9	-6.0
CC[C@H]1CN2CCC1C[C@@H]2[C@@H](O)c1ccnc2ccc(OC)cc12 (stereo partly specified)	-78.0	·	12.1%	-62.8*	·	·
Cc1cc(OCC(=O)N2CCN(CCc3ccccn3)CC2)cc(C)c1Cl	7.3	-0.1	-6.3%	·	8.1	-0.6
COC(=O)C1=C(c2cccc3c2S(=O)(=O)c2ccccc2-3)C[C@@H]2CC[C@H]1N2C(=O)N1CCOCC1	8.0	1.0	15.1%	5.6	6.9	2.1
CN(C)C1(CNC(=O)c2ccc(NS(=O)(=O)c3ccc(Cl)c(Cl)c3)cc2)CCCCC1	-13.2	2.1	8.2%	5.0	22.3	-5.7
CN1C(=O)C(=Cc2ccc(N3CCCCC3)o2)C(=O)N(C)C1=S	1.2	85.4*	?	-16.7	-7.0	3.5
Cc1ccc(Cn2nnnc2CN2CCC(n3nnc4cc(C(F)(F)F)ccc43)CC2)cc1	1.4	1.4	-7.3%	-21.6	-39.1*	-3.0
O=P(Nc1cccc(F)c1)(Oc1ccccc1F)Oc1ccccc1F	5.4	2.3	2.4%	36.8	-37.0*	-5.5
C1=C(c2c[nH]c3ccccc23)CCN(Cc2ccccc2)C1	-20.6	6.3	3.9%	-101.1*	5.6	-6.0
O=[N+]([O-])/C=C/c1c(Cl)cccc1Cl	-8.8	·	-5.4%	6.7	·	·
COC(=O)Cn1cc(/C=C2\C(=O)NC(=O)N(c3ccc(OC)cc3)C2=O)c2ccccc21	13.7	2.7	15.3%	6.7	4.1	1.4
OC(CN1CC=C(c2ccccc2)CC1)c1ccccc1 (stereo unspecified)	21.1	3.8	6.3%	-21.0	-10.5	-2.5
O=C(c1cccc2ccccc12)C1CCCN(Cc2ccon2)C1 (stereo unspecified)	-31.4	2.7	1.3%	-67.7*	-1.4	1.9
SMILES	DRD3 agonist	D1 ag	ERG-DNA inh	D3 antag	D1 antag	D1 potentiator
COc1ccc(N2C(=O)NC(=O)/C(=C\c3cn(C)c4ccccc34)C2=O)cc1	1.5	54.5*	3.5%	-2.1	-10.9	-0.5
Nc1c(C(=O)NCCCc2ccccc2)c2nc3ccccc3nc2n1Cc1cccs1	35.4*	3.0	-9.1%	22.7	50.7	7.3
COc1ccc(N2C(=O)/C(=C/c3ccc(N(C)C)o3)C(=O)NC2=S)cc1	-10.5	35.4*	39.2%	?	-2.8	3.5
COc1cc(CN2CCCC(C(=O)c3sccc3C)C2)cc(OC)c1O (stereo unspecified)	-1.9	0.5	1.5%	-26.7	-1.9	-1.6
C=CCc1ccc(OC)cc1	-8.3	1.8	-4.2%	-15.5	-14.6	3.6
CC[C@H]1CN2CCC1C[C@H]2[C@H](O)c1ccnc2ccc(OC)cc12 (stereo partly specified)	-16.0	0.6	-1.8%	-16.6	-14.6	-0.7
CC(C)CCn1c(N)c(C(=O)OCC2CCCO2)c2nc3ccccc3nc21 (stereo unspecified)	0.1	-0.5	-11.1%	18.4	-36.0*	-3.0
O=C(c1cccc2ccccc12)C1CCCN(C2CCC2)C1 (stereo unspecified)	-16.9	2.3	3.5%	-51.1*	-1.7	-5.6
CN1CCN(c2ccc(C(N)=O)cc2N)CC1	0.9	2.2	1.8%	3.6	-14.0	-4.8
CCC1(Oc2ccccc2)C(=O)NC(=O)NC1=O	3.1	·	-6.9%	-8.3	·	·
C(=N\NC1=NCCCCC1)/c1c[nH]c2ccccc12	-43.2	6.9	-9.4%	2.4	17.5	-4.0
CCCCCCOc1ccc(CN2CCN(CC)CC2)cc1	-20.5	21.3	-5.9%	?	-4.2	-2.9
COC1=C(C)C(=O)C2=C(C1=O)C(CO)N1C(C#N)C3CC4C(C1C2N1CCOC41)N3C (stereo unspecified)	2.3	·	-0.9%	1.1	·	·
Cc1cccc(NP(=O)(Oc2ccccc2F)Oc2ccccc2F)c1	-0.5	8.5	8.0%	14.7	7.3	1.2
CCN1CCN(Cc2ccc(OC(F)(F)F)cc2)CC1	-13.3	5.0	3.4%	-18.3	-33.6*	2.7
OC(COCc1ccc(Cl)cc1)CN1CC=C(c2ccccc2)CC1 (stereo unspecified)	33.7*	29.3	?	?	-7.7	-6.5
CCC1(C)OC(c2ccccc2)=C/C(=C/C=C2C(=O)NC(=O)NC2=O)O1 (stereo unspecified)	5.7	108.1*	125.6%	19.3	-6.6	-5.0
CCCCCn1c(N)c(C(=O)NCc2cccs2)c2nc3ccccc3nc21	16.2	0.0	-23.8%	12.0	-2.6	1.2
COc1cccc(C(c2nnnn2Cc2ccccc2)N2CCC3(CC2)C(=O)NCN3c2ccccc2)c1OC (stereo unspecified)	5.2	·	·	0.0	·	·
O=C(c1ccc2c(c1)OCO2)C1CCCN(Cc2c(F)cccc2Cl)C1 (stereo unspecified)	-11.8	8.0	12.5%	?	6.8	-8.2
O=c1[nH]c(=S)n(-c2ccc(Cl)cc2)c(O)c1C=Nc1ccc(N2CCOCC2)cc1	11.0	41.6*	-6.1%	-8.6	2.5	-6.0
CC(C)[C@H]1C(=O)N2CCC[C@H]2[C@]2(O)O[C@](NC(=O)[C@@H]3C[C@@H]4c5cccc6[nH]cc(c56)C[C@H]4N(C)C3)(C(C)C)C(=O)N12	5.2	·	·	·	·	·
O=C(Cn1ncc2c3ccccc3n(Cc3cccc(Cl)c3)c2c1=O)N1CCC2(CC1)OCCO2	2.9	7.1	-3.4%	2.0	0.5	6.2
